# The supplement of paper PMC11732987, “Enantioselective OTUD7B fragment discovery through chemoproteomics screening and high-throughput optimisation” (Communications Chemistry, 2025)
# A number with no mark means an inactive call.
# What was measured:
# Experiment in all cases: log2 ratio of Biotin-Ahx-Ub-VS probe labelling (fragment/DMSO); higher = less target engagement (more negative = stronger competition), active = hit call of the paper (q ≤ 0.05, log2 ratio ≤ -1)
# Settings in all cases: compound concentration: 200 uM; treatment time: 3 h
# USP19 = molecular target: T1, USP19 (UniProt O94966)
# T1 sequence (whole entry): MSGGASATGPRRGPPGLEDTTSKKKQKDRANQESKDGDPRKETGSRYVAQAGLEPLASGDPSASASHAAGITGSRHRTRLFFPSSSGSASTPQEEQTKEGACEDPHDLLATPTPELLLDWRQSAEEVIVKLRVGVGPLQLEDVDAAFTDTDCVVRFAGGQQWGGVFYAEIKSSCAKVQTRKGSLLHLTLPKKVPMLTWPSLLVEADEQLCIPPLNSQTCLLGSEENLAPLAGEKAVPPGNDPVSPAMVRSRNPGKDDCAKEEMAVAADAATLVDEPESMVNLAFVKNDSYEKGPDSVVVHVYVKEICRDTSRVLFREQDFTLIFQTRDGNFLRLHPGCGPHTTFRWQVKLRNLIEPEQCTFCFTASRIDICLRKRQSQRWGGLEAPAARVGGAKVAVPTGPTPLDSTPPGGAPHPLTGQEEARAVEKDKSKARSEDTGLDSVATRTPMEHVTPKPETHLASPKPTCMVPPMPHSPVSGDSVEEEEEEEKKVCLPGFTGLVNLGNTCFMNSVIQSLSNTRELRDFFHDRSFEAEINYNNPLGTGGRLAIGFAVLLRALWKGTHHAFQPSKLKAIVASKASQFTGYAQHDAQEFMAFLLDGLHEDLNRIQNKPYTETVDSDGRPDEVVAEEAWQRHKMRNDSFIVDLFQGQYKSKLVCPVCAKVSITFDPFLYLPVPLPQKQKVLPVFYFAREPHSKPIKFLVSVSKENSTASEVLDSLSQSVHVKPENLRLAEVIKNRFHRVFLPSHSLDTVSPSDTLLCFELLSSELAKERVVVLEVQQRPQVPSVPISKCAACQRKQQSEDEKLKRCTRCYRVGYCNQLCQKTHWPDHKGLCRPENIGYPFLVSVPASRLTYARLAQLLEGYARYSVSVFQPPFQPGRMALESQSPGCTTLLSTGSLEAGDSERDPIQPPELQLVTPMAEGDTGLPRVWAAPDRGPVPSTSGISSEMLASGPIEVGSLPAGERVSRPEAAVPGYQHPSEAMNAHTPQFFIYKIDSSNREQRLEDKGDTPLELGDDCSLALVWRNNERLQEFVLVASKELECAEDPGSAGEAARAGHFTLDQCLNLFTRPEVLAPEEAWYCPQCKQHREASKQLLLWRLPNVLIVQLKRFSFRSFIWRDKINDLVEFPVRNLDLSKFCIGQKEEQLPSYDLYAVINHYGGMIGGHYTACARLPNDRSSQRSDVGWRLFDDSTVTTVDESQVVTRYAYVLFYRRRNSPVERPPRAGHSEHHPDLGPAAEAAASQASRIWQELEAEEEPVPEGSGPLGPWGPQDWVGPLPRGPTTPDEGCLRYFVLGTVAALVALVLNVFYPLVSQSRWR
# Summary of the method: (§1)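 HEK293T lysate, 495 µg per sample in Tris/CHAPS/IGEPAL buffer with protease inhibitors, was treated in triplicate with fragment at 200 µM or vehicle for 3 h and then with Biotin-Ahx-Ub-VS at 0.5 µM final for 1 h. Labelled DUBs were NeutrAvidin-enriched, digested with LysC and trypsin, and run by diaPASEF LC-MS/MS. Spectronaut label-free quantities were global-median-normalised, and values are average log2 fragment/vehicle ratios by unpaired t-test on proteins with ≥2 unique peptides.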
# USP22 = molecular target: T2, USP22 (UniProt Q9UPT9)
# T2 sequence (whole entry): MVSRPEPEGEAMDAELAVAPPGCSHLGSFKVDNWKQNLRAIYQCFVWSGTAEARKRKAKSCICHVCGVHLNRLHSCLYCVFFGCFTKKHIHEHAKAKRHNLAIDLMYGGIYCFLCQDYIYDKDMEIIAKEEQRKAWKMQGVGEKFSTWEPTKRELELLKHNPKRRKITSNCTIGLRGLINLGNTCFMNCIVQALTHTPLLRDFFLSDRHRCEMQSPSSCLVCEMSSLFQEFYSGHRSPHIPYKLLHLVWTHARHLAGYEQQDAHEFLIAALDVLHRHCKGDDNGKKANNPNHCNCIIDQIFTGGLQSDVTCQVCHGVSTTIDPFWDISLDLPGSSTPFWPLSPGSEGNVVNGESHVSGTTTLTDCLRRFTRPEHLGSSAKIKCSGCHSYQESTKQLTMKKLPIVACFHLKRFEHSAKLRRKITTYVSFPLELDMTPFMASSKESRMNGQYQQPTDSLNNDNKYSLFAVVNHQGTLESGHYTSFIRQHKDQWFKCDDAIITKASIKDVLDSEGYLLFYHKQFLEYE
# Summary of the method: as §1
# USP24 = USP24 (UniProt Q9UPU5)
# Sequence of USP24 (Q9UPU5 whole entry): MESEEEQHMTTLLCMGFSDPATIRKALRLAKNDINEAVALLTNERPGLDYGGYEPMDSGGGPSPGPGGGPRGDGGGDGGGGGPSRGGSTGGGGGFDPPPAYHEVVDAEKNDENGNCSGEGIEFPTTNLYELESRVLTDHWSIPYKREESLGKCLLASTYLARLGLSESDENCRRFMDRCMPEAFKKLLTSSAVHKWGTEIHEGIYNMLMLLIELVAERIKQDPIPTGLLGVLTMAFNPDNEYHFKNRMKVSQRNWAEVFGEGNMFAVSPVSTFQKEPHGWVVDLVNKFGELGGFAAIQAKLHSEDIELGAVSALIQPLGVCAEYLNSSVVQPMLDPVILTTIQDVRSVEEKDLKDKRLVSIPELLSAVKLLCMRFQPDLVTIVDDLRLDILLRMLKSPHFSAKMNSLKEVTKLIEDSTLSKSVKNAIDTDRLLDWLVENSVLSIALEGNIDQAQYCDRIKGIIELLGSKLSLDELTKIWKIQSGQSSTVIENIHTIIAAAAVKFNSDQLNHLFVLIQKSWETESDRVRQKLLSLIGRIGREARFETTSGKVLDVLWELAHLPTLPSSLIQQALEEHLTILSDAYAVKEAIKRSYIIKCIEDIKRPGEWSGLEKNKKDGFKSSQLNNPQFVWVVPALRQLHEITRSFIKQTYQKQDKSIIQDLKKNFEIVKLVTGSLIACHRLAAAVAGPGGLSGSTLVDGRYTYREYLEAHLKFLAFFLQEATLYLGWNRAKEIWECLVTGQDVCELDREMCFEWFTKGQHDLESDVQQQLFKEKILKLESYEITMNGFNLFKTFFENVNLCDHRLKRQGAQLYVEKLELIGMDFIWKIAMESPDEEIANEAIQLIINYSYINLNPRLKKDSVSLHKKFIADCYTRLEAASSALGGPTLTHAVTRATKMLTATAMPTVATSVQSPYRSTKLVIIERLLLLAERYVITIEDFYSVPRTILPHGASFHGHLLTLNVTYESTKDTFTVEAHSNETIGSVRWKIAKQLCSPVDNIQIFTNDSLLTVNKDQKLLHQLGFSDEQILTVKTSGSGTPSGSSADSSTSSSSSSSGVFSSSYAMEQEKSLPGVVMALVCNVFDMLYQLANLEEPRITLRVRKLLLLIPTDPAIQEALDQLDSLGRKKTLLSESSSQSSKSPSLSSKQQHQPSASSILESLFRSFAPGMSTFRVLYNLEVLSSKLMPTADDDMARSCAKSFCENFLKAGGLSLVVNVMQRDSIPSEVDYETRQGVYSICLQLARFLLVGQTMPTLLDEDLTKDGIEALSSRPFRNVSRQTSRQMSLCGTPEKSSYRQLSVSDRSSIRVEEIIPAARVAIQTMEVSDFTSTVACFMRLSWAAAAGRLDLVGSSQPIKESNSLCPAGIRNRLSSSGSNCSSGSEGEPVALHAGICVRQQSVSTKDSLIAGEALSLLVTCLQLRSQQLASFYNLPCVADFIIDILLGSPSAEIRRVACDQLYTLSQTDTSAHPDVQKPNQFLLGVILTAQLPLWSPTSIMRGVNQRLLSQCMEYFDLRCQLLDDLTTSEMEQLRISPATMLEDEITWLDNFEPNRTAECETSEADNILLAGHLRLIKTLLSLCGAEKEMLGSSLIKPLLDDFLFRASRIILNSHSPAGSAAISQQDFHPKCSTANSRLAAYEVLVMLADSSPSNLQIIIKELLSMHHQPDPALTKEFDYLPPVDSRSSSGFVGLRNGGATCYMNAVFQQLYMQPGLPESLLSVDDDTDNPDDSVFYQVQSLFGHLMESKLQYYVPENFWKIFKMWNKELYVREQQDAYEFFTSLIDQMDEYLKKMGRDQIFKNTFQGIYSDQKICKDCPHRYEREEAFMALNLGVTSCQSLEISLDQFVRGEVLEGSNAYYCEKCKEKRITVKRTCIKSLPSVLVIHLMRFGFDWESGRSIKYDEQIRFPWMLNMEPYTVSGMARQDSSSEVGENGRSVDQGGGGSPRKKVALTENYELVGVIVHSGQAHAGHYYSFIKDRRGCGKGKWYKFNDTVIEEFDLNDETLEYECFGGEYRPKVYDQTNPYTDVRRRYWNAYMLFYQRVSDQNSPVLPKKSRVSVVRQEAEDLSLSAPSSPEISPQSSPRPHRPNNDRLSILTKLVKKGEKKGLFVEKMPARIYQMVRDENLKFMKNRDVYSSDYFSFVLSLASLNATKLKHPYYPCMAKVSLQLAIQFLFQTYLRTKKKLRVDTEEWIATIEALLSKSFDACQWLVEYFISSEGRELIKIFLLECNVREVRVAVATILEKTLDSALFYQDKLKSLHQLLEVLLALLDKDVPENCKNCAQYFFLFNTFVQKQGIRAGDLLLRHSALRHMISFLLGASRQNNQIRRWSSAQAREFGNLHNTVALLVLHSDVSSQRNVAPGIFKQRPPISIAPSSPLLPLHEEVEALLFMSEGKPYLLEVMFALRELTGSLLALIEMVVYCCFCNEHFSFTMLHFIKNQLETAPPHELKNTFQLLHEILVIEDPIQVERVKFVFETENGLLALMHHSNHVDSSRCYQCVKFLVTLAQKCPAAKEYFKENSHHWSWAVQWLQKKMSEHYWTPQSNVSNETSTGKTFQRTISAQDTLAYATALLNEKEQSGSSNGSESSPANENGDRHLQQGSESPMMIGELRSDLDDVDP
# Summary of the method: as §1
# USP25 = molecular target: T3, USP25 (UniProt Q9UHP3)
# T3 sequence (whole entry): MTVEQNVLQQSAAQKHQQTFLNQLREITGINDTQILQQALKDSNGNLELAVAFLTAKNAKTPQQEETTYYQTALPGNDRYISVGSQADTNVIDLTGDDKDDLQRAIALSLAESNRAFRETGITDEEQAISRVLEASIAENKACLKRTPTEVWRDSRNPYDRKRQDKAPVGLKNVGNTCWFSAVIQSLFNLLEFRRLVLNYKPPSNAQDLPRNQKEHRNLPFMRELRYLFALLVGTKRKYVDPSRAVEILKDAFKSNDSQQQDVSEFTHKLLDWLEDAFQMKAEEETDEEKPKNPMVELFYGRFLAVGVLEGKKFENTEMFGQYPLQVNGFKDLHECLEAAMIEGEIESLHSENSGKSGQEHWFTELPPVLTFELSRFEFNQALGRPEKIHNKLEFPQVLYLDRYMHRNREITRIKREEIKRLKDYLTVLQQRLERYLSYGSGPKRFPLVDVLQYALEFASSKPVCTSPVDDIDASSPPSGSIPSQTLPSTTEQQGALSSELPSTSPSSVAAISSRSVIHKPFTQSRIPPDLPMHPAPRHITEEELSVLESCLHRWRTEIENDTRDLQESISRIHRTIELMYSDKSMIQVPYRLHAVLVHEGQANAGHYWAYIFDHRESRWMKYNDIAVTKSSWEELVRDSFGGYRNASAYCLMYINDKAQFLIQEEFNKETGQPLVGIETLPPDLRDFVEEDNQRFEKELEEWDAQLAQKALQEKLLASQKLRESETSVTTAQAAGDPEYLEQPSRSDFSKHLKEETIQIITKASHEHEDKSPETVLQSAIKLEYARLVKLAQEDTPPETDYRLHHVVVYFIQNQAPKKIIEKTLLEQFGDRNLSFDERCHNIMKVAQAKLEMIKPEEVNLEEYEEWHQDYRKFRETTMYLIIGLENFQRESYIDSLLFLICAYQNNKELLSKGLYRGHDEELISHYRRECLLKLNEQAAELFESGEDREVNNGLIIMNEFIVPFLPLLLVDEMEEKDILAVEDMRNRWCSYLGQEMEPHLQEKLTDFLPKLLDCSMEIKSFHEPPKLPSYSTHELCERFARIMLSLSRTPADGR
# Summary of the method: as §1
# USP28 = molecular target: T4, USP28 (UniProt Q96RU2)
# T4 sequence (whole entry): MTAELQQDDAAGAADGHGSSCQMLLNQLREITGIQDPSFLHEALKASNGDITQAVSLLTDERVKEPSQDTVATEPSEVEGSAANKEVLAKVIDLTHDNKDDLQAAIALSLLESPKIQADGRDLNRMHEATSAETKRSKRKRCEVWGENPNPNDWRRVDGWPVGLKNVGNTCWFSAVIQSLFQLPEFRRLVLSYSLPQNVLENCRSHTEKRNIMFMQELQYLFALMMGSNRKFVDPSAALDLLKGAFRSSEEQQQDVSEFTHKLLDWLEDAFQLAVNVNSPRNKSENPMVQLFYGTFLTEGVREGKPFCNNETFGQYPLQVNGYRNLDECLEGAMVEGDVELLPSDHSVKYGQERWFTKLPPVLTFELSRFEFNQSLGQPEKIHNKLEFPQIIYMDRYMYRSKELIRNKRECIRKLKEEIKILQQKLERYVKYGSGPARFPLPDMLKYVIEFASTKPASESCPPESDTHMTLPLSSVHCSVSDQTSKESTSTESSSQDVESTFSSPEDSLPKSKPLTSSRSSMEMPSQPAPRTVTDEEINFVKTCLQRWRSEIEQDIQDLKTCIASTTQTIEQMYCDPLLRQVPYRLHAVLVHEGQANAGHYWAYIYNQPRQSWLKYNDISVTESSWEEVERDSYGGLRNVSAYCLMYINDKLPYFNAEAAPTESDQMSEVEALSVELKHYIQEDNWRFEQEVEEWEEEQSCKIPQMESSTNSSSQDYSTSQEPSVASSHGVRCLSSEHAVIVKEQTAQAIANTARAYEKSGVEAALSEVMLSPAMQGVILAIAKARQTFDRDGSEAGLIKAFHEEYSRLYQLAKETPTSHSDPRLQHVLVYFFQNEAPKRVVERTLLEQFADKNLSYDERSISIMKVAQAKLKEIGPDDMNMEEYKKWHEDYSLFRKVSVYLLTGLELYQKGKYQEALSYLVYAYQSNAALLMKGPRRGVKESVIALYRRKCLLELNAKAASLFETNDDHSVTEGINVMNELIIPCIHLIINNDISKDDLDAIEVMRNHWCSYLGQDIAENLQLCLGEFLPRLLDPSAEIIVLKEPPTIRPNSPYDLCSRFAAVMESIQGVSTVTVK
# Summary of the method: as §1
structure (smiles),measurement,setting,value
Cl.O=C(CCl)NCCN1CCc2ccccc21,log2 ratio of Biotin-Ahx-Ub-VS probe labelling,USP19,-0.976
same,log2 ratio of Biotin-Ahx-Ub-VS probe labelling,USP22,-1.07 (active)
same,log2 ratio of Biotin-Ahx-Ub-VS probe labelling,USP24,-1.05 (active)
same,log2 ratio of Biotin-Ahx-Ub-VS probe labelling,USP25,-0.576
same,log2 ratio of Biotin-Ahx-Ub-VS probe labelling,USP28,-1.11 (active)
